Results published in PubChem BioAssay AID504333 (National Center for Advancing Translational Sciences (NCATS), 2011).
Among all 360,000 compounds or so, about 16,000 (4.4%) were called active. Entries that show only a call come without a potency. Inconclusive results (about 9%) are left out. The call rests on the fitted dose curve; in most records, active means well fitted inhibition curve with a large enough effect; inconclusive means small, poorly fitted or top-dose-only effect; inactive means no such curve, though single readings can be large or run the other way. The full list was thinned out, with actives kept by preference.
Further: nearly all actives have a fitted effect of over 60% in size.
Potency means the concentration at half of the fitted maximal effect.

The molecules below were run against Bromodomain adjacent to zinc finger domain protein 2B (Homo sapiens) (UniProt Q9UIF8) (assay: qHTS Assay for Inhibitors of BAZ2B). Settings: AlphaScreen BAZ2B-H3K14Ac peptide displacement; series mostly up to 114 µM.
Sequence of Bromodomain adjacent to zinc finger domain protein 2B (Homo sapiens) (Q9UIF8 whole entry, looked up, the tested form may be a part): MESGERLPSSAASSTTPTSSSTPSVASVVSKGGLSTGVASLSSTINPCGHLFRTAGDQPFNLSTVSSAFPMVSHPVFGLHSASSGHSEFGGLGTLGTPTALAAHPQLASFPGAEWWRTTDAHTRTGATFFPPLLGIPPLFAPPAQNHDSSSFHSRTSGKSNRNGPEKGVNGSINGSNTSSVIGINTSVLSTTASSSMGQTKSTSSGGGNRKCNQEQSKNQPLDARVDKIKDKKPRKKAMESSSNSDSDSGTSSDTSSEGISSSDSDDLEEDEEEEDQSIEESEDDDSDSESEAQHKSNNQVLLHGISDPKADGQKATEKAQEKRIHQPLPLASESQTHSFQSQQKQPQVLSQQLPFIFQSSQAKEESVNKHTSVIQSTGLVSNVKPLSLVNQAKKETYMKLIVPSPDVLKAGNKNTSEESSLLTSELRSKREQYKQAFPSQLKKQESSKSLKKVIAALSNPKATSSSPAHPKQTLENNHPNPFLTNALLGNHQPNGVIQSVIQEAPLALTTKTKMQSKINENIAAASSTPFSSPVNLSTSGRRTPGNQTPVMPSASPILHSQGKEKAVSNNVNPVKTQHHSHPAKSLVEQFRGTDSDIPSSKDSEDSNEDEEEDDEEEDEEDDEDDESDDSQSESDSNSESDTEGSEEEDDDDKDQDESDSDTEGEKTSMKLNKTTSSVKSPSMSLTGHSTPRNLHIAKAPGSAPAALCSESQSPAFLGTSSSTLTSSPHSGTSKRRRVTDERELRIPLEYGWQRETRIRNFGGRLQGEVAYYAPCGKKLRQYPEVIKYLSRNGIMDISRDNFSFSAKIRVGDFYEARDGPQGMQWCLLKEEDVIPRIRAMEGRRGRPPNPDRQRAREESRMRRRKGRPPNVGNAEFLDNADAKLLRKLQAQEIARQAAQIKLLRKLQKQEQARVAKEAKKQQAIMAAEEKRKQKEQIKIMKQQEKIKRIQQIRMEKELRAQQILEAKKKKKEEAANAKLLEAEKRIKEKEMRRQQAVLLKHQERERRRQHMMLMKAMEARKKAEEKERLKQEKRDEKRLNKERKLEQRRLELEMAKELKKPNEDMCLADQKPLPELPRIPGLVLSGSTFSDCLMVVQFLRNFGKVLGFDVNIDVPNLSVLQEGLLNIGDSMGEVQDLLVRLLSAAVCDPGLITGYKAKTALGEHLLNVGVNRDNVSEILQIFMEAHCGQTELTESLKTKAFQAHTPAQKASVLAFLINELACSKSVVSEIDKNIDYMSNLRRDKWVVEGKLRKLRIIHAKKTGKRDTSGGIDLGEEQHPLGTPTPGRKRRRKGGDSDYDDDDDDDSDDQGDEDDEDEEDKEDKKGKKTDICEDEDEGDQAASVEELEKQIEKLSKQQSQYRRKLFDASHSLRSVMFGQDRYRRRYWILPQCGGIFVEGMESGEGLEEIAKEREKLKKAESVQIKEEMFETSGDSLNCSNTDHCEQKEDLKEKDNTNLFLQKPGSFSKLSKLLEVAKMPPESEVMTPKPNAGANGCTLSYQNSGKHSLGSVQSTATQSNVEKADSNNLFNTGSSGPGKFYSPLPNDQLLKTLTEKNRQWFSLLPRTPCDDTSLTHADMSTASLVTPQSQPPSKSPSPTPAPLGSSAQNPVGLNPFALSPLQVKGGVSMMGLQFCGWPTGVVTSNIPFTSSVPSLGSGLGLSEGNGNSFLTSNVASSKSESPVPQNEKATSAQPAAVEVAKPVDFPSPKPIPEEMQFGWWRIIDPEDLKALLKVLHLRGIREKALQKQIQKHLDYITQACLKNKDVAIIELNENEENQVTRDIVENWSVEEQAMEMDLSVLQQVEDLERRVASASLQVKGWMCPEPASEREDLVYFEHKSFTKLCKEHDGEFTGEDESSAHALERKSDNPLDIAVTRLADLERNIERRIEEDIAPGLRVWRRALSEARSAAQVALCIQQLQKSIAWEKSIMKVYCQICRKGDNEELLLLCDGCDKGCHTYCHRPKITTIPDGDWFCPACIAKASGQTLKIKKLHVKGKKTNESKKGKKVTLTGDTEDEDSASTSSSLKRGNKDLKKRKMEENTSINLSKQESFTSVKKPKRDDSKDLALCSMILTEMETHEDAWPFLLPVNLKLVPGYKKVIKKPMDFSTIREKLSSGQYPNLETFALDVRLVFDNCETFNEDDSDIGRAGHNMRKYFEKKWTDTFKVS
How it was run: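 Inhibition is scored as reduced AlphaScreen emission. The BAZ2B/b-H3(5-23)K14Ac complex (50 nM each) in PBS pH 7.4, 0.01% Tween-20 meets compound (up to 110 uM) for 30 min at RT before bead addition.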
`CCn1c(-c2cc(OC)ccc2OC)csc1=Nc1c(C)n(C)n(-c2ccccc2)c1=O` was tested, and the Potency was “inactive”.
For `CN(C)c1ccc(/C=C2\NC(=S)N(Cc3ccccc3)C2=O)cc1`, the Potency was 28.2 µM (active).
`CCS(=O)(=O)N1CCc2cc(C(=O)NCc3ccc(C)cc3)ccc21` was tested, and the Potency was “inactive”.
In the case of `Cc1nn(-c2nc(-c3ccccc3)cc(C(F)(F)F)n2)c(C)c1Cl`, the Potency is reported as “inactive”.
`Cn1c(C(=O)Nc2cccc(C(F)(F)F)c2)cc2c(=O)n3ccccc3nc21` was tested, and the Potency was “inactive”.
In the case of `CCOC(=O)c1c(NC(C)=O)c2c3c(sc2n1Cc1c(C)cc(C)cc1C)CCCC3`, the Potency is reported as “inactive”.
In the case of `Cc1cc2nc(-c3ccc(NC(=O)c4cc5ccccc5o4)cc3)oc2cc1C`, the Potency is reported as “inactive”.
`CC(=O)c1cccc(Nc2ccc3cc(S(=O)(=O)N4CCC(C)CC4)ccc3n2)c1` was tested, and the Potency was “inactive”.
With `CCOC(=O)c1cnc2c(C)cc(Cl)cc2c1NCCc1ccc(OC)c(OC)c1` the Potency was “inactive”.
With `O=C(Nc1cccnc1)c1cc2cc(Br)ccc2oc1=O` the Potency was 79.4 µM (active).
In the case of `O=C(O)c1ccc2c(c1)C(=O)N(NC(=O)c1ccc(O)cc1)C2=O`, the Potency is reported as “inactive”.
In the case of `Cc1cccc(S(=O)(=O)c2cn(Cc3ccccc3)c3cc(N4CCOCC4)c(F)cc3c2=O)c1`, the Potency is reported as “inactive”.
For `COc1cc(CN2CCC(C(N)=O)CC2)ccc1OCc1ccccc1`, the Potency was “inactive”.
In the case of `COc1cc(NS(=O)(=O)c2ccc3ccccc3c2)c2ncccc2c1`, the Potency is reported as “inactive”.
In the case of `N#C/C(=C\c1ccccc1C(F)(F)F)C(=O)Nc1ccccc1F`, the Potency is reported as “inactive”.
For `COC(=O)c1scc(-c2ccc(C)cc2)c1S(=O)(=O)Nc1cc(Cl)c(OC)cc1OC`, the Potency was “inactive”.
In the case of `O=C(NNc1c2ccccc2nc2ccccc12)c1cc2ccccc2cc1O`, the Potency is reported as 8.91 µM (active).
For `CCCn1c(=N)n(CC(O)COc2ccccc2OC)c2ccccc21` (centres undefined), the Potency was “inactive”.
For `CCOC(=O)c1ccc(NC(=O)CCS(=O)(=O)c2ccc(C)cc2)cc1`, the Potency was “inactive”.
With `Cc1cc(C)c2oc(-c3cccc(NC(=O)c4cccc(F)c4)c3C)nc2c1` the Potency was “inactive”.
With `COc1ccc(C)cc1NC(=O)NCc1ccccn1` the Potency was “inactive”.
For `COc1ccc(CC(=O)NCCc2sc3nc(-c4ccc(OC)cc4)nn3c2C)cc1`, the Potency was “inactive”.
In the case of `COc1ccccc1-c1cc(C(F)(F)F)nc(S(=O)(=O)CCCC(=O)Nc2ccc(F)cc2F)n1`, the Potency is reported as “inactive”.
`Cc1cc(=O)c2cc(C(=O)Nc3cccc(C)c3C)ccc2[nH]1` was tested, and the Potency was “inactive”.
In the case of `S=c1[nH]nc(-c2cccs2)n1/N=C/c1cccs1`, the Potency is reported as “inactive”.
With `COc1ccc(N2CCN(c3cc(C)nc4nncn34)CC2)cc1` the Potency was “inactive”.
With `CCC(=O)Nc1ccc2nc(SCC(=O)N3CCc4ccccc43)sc2c1` the Potency was “inactive”.
For `CS(=O)(=O)c1ccc2c(c1)SC1=NC(=O)/C(=C/c3ccco3)C(=N)N12`, the Potency was 50.1 µM (active).
For `CCOc1ccccc1NC(=O)CSc1ncc(S(=O)(=O)c2ccc(C(C)(C)C)cc2)c(=O)[nH]1`, the Potency was “inactive”.
`O=C(Cn1nc(Cc2cccnc2)c2ccccc2c1=O)N1CCN(c2ccccc2F)CC1` was tested, and the Potency was “inactive”.
For `CC1=C(C(=O)OCc2ccc(C)cc2)C(c2c(Cl)cccc2Cl)CC(=O)N1` (centres undefined), the Potency was “inactive”.
With `Cc1nn(Cc2ccccc2)c(C)c1C(=O)NCCN1C(=O)S/C(=C\c2ccc(F)cc2)C1=O` the Potency was “inactive”.
`CC1CC(c2ccccc2)n2nc(NC(=O)c3cccs3)nc2N1` (centres undefined) was tested, and the Potency was 79.4 µM (active).
In the case of `COc1ccccc1CN1CCC(CNC(=O)c2cnn(-c3ccccc3Cl)c2C2CCN(C(=O)OC(C)(C)C)CC2)CC1`, the Potency is reported as “inactive”.
With `CC(=O)Nc1ccc(Nc2cc(C)nc(Nc3ccc(NC(C)=O)cc3)n2)cc1` the Potency was 56.2 µM (active).
`CNc1ccc(-c2nc(-c3ccccc3C)no2)cc1[N+](=O)[O-]` was tested, and the Potency was “inactive”.
For `Cc1cc(/C=C2/SC(=O)N(CC(=O)OC(C)C)C2=O)c(C)n1C`, the Potency was “inactive”.
In the case of `COc1ccc(OC)c(-c2noc(N3CCN(c4cc(Cl)ccc4C)CC3)n2)c1`, the Potency is reported as “inactive”.
In the case of `COc1ccccc1OCCOc1ccc(/C=C2\C(=N)N3N=C(C)SC3=NC2=O)cc1`, the Potency is reported as “inactive”.
`CCOC(=O)C1CCCN(S(=O)(=O)c2cc(-c3cc(C)no3)ccc2OC)C1` (centres undefined) was tested, and the Potency was “inactive”.
With `CC(C)C(c1nnnn1C(C)(C)C)N1CCN(Cc2cccnc2)CC1` (centres undefined) the Potency was 56.2 µM (active).
With `CCCn1c(NCc2ccc(N(CC)CC)cc2)nc2ccccc21` the Potency was 39.8 µM (active).
In the case of `COc1cccc(OCCCN2CCCCCC2)c1`, the Potency is reported as 56.2 µM (active).
For `N#CC1=C(N)N(c2ccccc2)C2=C(C(=O)CCC2)C1c1ccccc1` (centres undefined), the Potency was “inactive”.
`Cc1cccc(C(=O)N2CCc3cc(CNC(=O)Cc4ccc(F)cc4)ccc32)c1` was tested, and the Potency was “inactive”.
`Nc1ccc(N=Nc2ccccc2Cl)c(N)n1` was tested, and the Potency was 25.1 µM (active).
In the case of `Cc1cc(Br)ccc1NC(=S)NC1CCCC1`, the Potency is reported as “inactive”.
For `Oc1cc2c(cc1O)CN(C(=S)NCCc1ccc(Cl)cc1)CCC2`, the Potency was 44.7 µM (active).
For `O=C(Nc1ccc2nc(SCCOc3ccccc3Cl)sc2c1)c1ccco1`, the Potency was “inactive”.
For `CCn1c(SCC(=O)c2ccc3ccccc3c2)nnc1-c1cccs1`, the Potency was “inactive”.
In the case of `C#CCOCCOCCOCCNc1nc(N2CCN(C(=O)[C@H](Cc3ccc(O)cc3)n3cc(C(N)CC(C)C)nn3)CC2)nc(N2CCN(C(=O)[C@H](CCC(=O)O)n3cc(C(N)[C@H](C)CC)nn3)CC2)n1` (some centres undefined), the Potency is reported as 70.8 µM (active).
For `CCc1ccc(N2C(=O)CN(S(=O)(=O)CC)CC2(C)C(=O)NC2CCCCC2)cc1` (centres undefined), the Potency was “inactive”.
In the case of `OC(CNCc1ccc2c(c1)OCO2)COc1ccccc1` (centres undefined), the Potency is reported as “inactive”.
In the case of `CCN1CCN(C(=O)CSc2ccc(C)cc2)CC1`, the Potency is reported as “inactive”.
With `COc1cc(Cl)c(NC(=O)CC(C)S(=O)(=O)c2cc3c(cc2C)NC(=O)CO3)c(OC)c1` (centres undefined) the Potency was “inactive”.
For `COc1ccc(OC)c(NC(=O)CCN2CCC(C)CC2)c1`, the Potency was “inactive”.
`CC1=C(C(=O)Nc2ccccc2Cl)C(c2cccs2)n2ncnc2N1` (centres undefined) was tested, and the Potency was “inactive”.
`COCCCNC(=O)c1ccc(NC(=O)c2nsc3ccccc23)cc1` was tested, and the Potency was “inactive”.
With `CC(=O)N(C)c1ccc(NC(=O)C(F)(F)F)cc1` the Potency was “inactive”.
In the case of `COc1cnc(-c2ccccn2)nc1Oc1ccc(C(C)(C)C)cc1`, the Potency is reported as 22.4 µM (active).
In the case of `CC(C)(C)NC(=O)CSc1nc(-c2ccc(F)cc2)cc(C(F)(F)F)n1`, the Potency is reported as “inactive”.
For `Cc1ccc(NC(=O)COC(=O)CCc2nc3ccccc3n2-c2ccccc2)c(C)c1`, the Potency was “inactive”.
`CCS(=O)(=O)N1CCc2cc(C(=O)N3CCN(c4ccccc4OC)CC3)ccc21` was tested, and the Potency was “inactive”.
With `O=C(NCc1ccc(Cl)cc1)NCc1ccc(Cl)cc1` the Potency was “inactive”.
`COc1ccc(-c2noc(-c3ccc(N4CCN(c5ccccc5)CC4)c([N+](=O)[O-])c3)n2)cc1OC` was tested, and the Potency was “inactive”.
For `CCCC(=O)Nc1cc(C(=O)NCc2ccc(OC)cc2)ccc1S(=O)(=O)c1ccc(Cl)cc1`, the Potency was “inactive”.
In the case of `Cc1ccccc1CSc1nnc(Cn2c(=O)sc3ccccc32)n1C`, the Potency is reported as “inactive”.
With `C=CCCC(=O)Nc1nc(C)c(-c2csc(Nc3ccc(Cl)cc3)n2)s1` the Potency was 44.7 µM (active).
With `Cc1ccccc1Cn1nc(C)c(NC(=O)c2cc(-c3ccc(F)cc3)on2)c1C` the Potency was “inactive”.
For `Cc1oc2cc([N+](=O)[O-])c(O)c([N+](=O)[O-])c2c1C(=O)c1ccc(Br)cc1`, the Potency was 35.5 µM (active).
With `COc1ccc(NC(=O)CSc2nc(N)c(-c3ccccc3)c(=O)[nH]2)cc1` the Potency was “inactive”.
In the case of `COc1ccccc1CNCc1cccs1`, the Potency is reported as “inactive”.
`COc1ccc(C2NC(=O)c3ccccc3N2)cc1` (centres undefined) was tested, and the Potency was “inactive”.
`CC(C)c1ccc(NC(=O)Cn2nnc(C(=O)NCCc3ccccc3)c2N)cc1` was tested, and the Potency was “inactive”.
With `CCCn1ccc2c(OCC(=O)NCc3ccc(F)cc3)cccc2c1=O` the Potency was “inactive”.
In the case of `CCOc1ccccc1N(CC)C(=O)Nc1cn(C)c(=O)c2ccccc12`, the Potency is reported as “inactive”.
With `CCOC(=O)c1[nH]c2c(c1-c1ccccc1)C(=O)CC(c1ccc(Cl)cc1)C2` (centres undefined) the Potency was “inactive”.
In the case of `COc1ccccc1OCc1nc2ccccc2s1`, the Potency is reported as “inactive”.
With `CC(C)(C)c1ccc(NC(=O)COC(=O)CCc2nc3ccccc3c(=O)[nH]2)cc1` the Potency was “inactive”.
For `C/C(=C\C(=O)c1cccnc1)Nc1ccc(C)c(C)c1`, the Potency was 50.1 µM (active).
`O=C(NC(=S)Nc1cc(C(F)(F)F)ccc1N1CCOCC1)c1ccc(-c2cccc(Cl)c2)o1` was tested, and the Potency was “inactive”.
In the case of `Cc1ccccc1CN1CCC(CNC(=O)c2c(C)oc3ncnc(N4CCCCC4)c23)CC1`, the Potency is reported as “inactive”.
For `COc1ccc(CNC(=O)CCN2C(=O)c3ccccc3C2=O)cc1`, the Potency was “inactive”.
For `Cc1cccc(N2CCN(C(=O)c3ccc4c(c3)CCN4S(=O)(=O)c3ccccc3)CC2)c1C`, the Potency was “inactive”.
For `CCCCN1C(=O)/C(=C2/C=CC=CN2C)SC1=S`, the Potency was 44.7 µM (active).
In the case of `COc1ccc(OCCCCN2CCC(C)CC2)cc1`, the Potency is reported as 79.4 µM (active).
With `CCOc1ccc(C2C(C#N)=C(N)N(N(C)C)C3=C2C(=O)CCC3)cc1` (centres undefined) the Potency was “inactive”.
With `CC(C)(C)OC(=O)N1CCC(c2c(C(=O)NCc3ccccn3)cnn2-c2ccc(F)cc2)CC1` the Potency was “inactive”.
In the case of `Cc1ccc2cccc(NC(=O)c3ccc(OC(C)C)cc3)c2n1`, the Potency is reported as “inactive”.
In the case of `Cc1ccc(S(=O)(=O)N2CCN(Cc3cccc(C)c3O)CC2)cc1`, the Potency is reported as “inactive”.
With `CCc1nnc(NS(=O)(=O)c2ccc(NS(=O)(=O)c3ccccc3)cc2)s1` the Potency was “inactive”.
For `Cc1ccc2nc(COc3ccccc3NC(=O)Nc3ccc(F)c(Cl)c3)cc(=O)n2c1`, the Potency was “inactive”.
In the case of `CC(=O)Nc1cccc(NC(=O)CSc2cn(CC(=O)N3CCCC3)c3ccccc23)c1`, the Potency is reported as “inactive”.
With `COc1ccc(N2CC(NS(=O)(=O)c3ccc4ccccc4c3)CC2=O)cc1` (centres undefined) the Potency was “inactive”.
For `Cc1ccc(-n2c(SCC(=O)c3ccccc3)nc3c([nH]c4ccccc43)c2=O)cc1`, the Potency was “inactive”.
With `CCOc1ccc2nc(N3CCCC(C(=O)Nc4cc(C)ccc4C)C3)sc2c1` (centres undefined) the Potency was “inactive”.
In the case of `COc1ccccc1N1CCN(Cc2cc(OC)c3c(c2)OCO3)CC1`, the Potency is reported as “inactive”.
For `CCOC(=O)c1ccc[n+](CC(=O)Nc2ccccc2OC(F)F)c1`, the Potency was “inactive”.
`CCOc1cc(/C=C2\C(=N)N3N=C(C)SC3=NC2=O)ccc1OCCOc1ccccc1` was tested, and the Potency was “inactive”.
